An excerpt weighted towards active compounds, which were near 3% of everything screened.
TRAIL sens C8 – caspase-8 TRAIL sensitization | AID 624354 | NB7+C8 cells + TRAIL, ATPlite viability luminescence | 360,000 tested, 1% active | inhibition (viability loss, TRAIL sensitization), % at 10 µM;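 active = compounds causing at least 50% loss of cell viability in the single-dose screen, relative to plate controls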
SENP8 block-1 – SENP8 (human) protease inhibition; Q96LD8; recombinant SENP8, Nedd8 substrate fluorescence; inhibition, % at 20 µM; 360,000 tested, 0.64% active; in the data active = inhibition mostly above about 40%, no sharp cut-off; inactive = mostly below about 27%
PPC-1+TRAIL kill – PPC-1 cancer cell killing with TRAIL present; 220,000 tested, 0.41% active; PPC-1 cells + TRAIL, ATPLite viability luminescence; cell killing (% activity), % at 4 µM or 5 µM;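 active = cell killing above 50% in the first pass at 4 µM, then a duplicate retest at 5 µM averaging 50% or more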;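 also: plate controls were cells with TRAIL plus DMSO for no effect and medium-only wells lacking cells for full effect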
SENP7 inh – SENP7 protease inhibition | recombinant SENP7, Z-RLRGG-aminoluciferin luminescence, 40 min | inhibition, % at 5 µM | 330,000 tested, 1.5% active | AID 434973;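 active = inhibition above about 50% at the single test dose, limit read from the data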;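 also: plate controls were DMSO with enzyme for no effect and no enzyme buffer wells for full effect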
SENP8 block-2 – SENP8 protease inhibition; 330,000 tested, 1.2% active; inhibition, % at 10 µM; purified SENP8, Z-RLRGG-aminoluciferin cleavage, luminescence; Q96LD8; in the data active = inhibition above about 50%
SENP6 inh – inhibitors of human SENP6 protease | inhibition, % at 10 µM | Q9GZR1 | 330,000 tested, 1.8% active | Recombinant SENP6 catalytic domain, aminoluciferin luminescence;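 active = inhibition above about 50% at the single tested dose, limit read from the data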;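 also: plate controls were DMSO wells with enzyme for no effect and DMSO wells lacking enzyme for full effect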
Target sequence (Q9GZR1 628-1112 limits assumed): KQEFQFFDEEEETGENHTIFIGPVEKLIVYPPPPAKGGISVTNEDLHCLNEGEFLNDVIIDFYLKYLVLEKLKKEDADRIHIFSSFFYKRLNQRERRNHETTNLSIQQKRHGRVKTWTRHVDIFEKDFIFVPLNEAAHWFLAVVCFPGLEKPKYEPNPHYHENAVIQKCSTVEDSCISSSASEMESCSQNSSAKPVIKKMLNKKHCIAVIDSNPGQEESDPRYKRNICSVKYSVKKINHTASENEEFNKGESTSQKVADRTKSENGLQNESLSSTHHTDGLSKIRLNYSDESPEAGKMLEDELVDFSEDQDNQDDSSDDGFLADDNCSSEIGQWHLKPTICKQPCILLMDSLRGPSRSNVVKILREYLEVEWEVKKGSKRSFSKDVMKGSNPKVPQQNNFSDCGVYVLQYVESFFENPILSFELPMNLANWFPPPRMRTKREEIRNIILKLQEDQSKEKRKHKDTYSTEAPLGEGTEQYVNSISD
An asterisk follows results filed as active; i = inactive; . = no result given.

SMILES	TRAIL sens C8	SENP8 block-1	PPC-1+TRAIL kill	SENP7 inh	SENP8 block-2	SENP6 inh
COC(=O)[C@H](C)N(Cc1ccc(Cl)c(Cl)c1)S(=O)(=O)CCNC1CCCC1	-0.6	5.2	.	2.0	.	.
Clc1nnc(NC2CCCCC2)c(Cl)c1Cl	25.2	20.9	.	.	.	.
Cc1cc(C)c(C)c(S(=O)(=O)N2CCN(C(=O)c3cc(S(=O)(=O)N4CCOCC4)ccc3F)CC2)c1C	-10.7	23.3	.	10.6	4.0	-0.1
CC1=NN(Cc2ccccc2)C(=O)/C1=C\c1ccc(N(C)C)cc1	14.8	40.0*	11.7	8.3	7.2	1.3
Cc1cc(C)c(NC(=O)c2ccc3c(c2)C(=O)N(Cc2cccnc2)C3=O)c(C)c1	-22.4	8.9	.	-5.0	-6.6	-9.1
NC(=O)COC(=O)C1CSC2(c3ccc(F)cc3)CCC(=O)N12 (stereo unspecified)	-10.8	10.5	.	-7.6	-12.2	-6.2
CCOC(=O)CN1C(=O)S/C(=C\c2ccc(-c3ccc(C(=O)O)c(Cl)c3)o2)C1=O	-4.8	-258.0	.	1.3	6.6	-0.8
COCCCNc1ccn2nc(-c3ccccc3)cc2n1	52.6*	-448.2	.	.	.	.
CC(C)C1/C(=N/O)CC(c2ccccc2)NC1c1ccccc1 (stereo unspecified)	1.4	7.8	10.5	5.7	-3.1	-15.6
Cc1cc(N=Nc2ccc(Cl)cc2)cc(CN2CCCC2)c1O	12.2	42.8*	11.7	-11.3	-7.3	-5.5
Nc1nc(=S)c2ncn([C@@H]3O[C@H](CO)[C@@H](O)[C@H]3O)c2[nH]1	73.3*	5.0	.	-0.3	-6.0	-2.3
Cc1nn2c(-c3ccc(Cl)cc3)nnc2s1	-28.7	21.0	4.3	5.3	-7.0	5.4
C(=Cc1c[nH]c2ccccc12)c1ccc2ccccc2n1	71.5*	i	.	.	.	.
COc1ccc(OC)c(N/C=C/C(=O)c2ccc(OC)c(OC)c2)c1	-4.0	-197.9	.	-1.9	-5.4	11.5
CCOC(=O)C1(C)/C(=N/Nc2cccc(Cl)c2)C(=O)C(=O)N1c1ccccc1 (stereo unspecified)	0.7	43.1*	4.5	3.5	8.8	-1.5
Cc1cccc(-c2nc3cc(NC(=O)C4CCCO4)ccc3o2)c1 (stereo unspecified)	62.9*	-410.3	55.6*	.	.	.
CCOC(=O)N1CCC(Nc2c(OCC)c(=O)c2=O)CC1	4.0	11.7	52.2*	6.6	-8.3	-0.1
Cc1cc(C(=O)CN2C(=O)c3ccccc3C2=O)c(C)n1Cc1cccs1	46.4	13.0	4.7	-4.4	-10.8	-24.6
C=CCN=c1scc(-c2ccco2)n1/N=C/c1ccc(O)c(O)c1O	5.6	50.8*	13.3	-5.0	-8.3	-10.1
CC1(C(=O)NS(=O)(=O)c2ccc3c(c2)CCO3)CCN1C(=O)c1ccccc1CCc1ccccc1 (stereo unspecified)	3.0	14.8	.	.	.	.
CCCC(=Nc1ccc(N)cc1)C1=C(O)C(C(=O)OC)C(C)(C)CC1=O (stereo unspecified)	6.9	79.6*	5.6	1.2	6.5	14.0
O=C(CN1C(=O)c2ccccc2S1(=O)=O)c1ccc(F)cc1	31.2	24.2	-7.1	9.3	9.3	11.2
Cc1cc(C)c(NC(=O)C2CCCN2CCC(C)C)c(C)c1 (stereo unspecified)	12.4	23.0	-7.5	-0.8	-1.8	-2.6
COc1ccc(NC(=O)C2CC3CCC2C3)c(OC)c1 (stereo unspecified)	-15.3	22.8	.	2.5	2.9	-6.8
Cc1ccc(C(=O)O/N=C(\N)Cc2ccc([N+](=O)[O-])cc2)c(Cl)c1	-0.6	20.6	-0.3	7.3	2.1	-6.8
SMILES	TRAIL sens C8	SENP8 block-1	PPC-1+TRAIL kill	SENP7 inh	SENP8 block-2	SENP6 inh
CN(C(=O)COC(=O)/C=C/c1cccs1)C1CCCCC1	-5.2	11.8	.	10.0	3.6	-9.0
O=C1/C(=C/c2ccc(O)c([N+](=O)[O-])c2)SC(=S)N1Cc1ccccc1	24.2	40.9*	13.8	30.0	92.4*	94.8*
Cc1ccc(CCNS(=O)(=O)c2ccc3c(c2)NC(=O)C(C)C(=O)N3)cc1 (stereo unspecified)	-5.1	15.2	.	-9.8	-5.3	-14.5
Cc1occc1C(=O)NNC(=O)c1ccc(S(=O)(=O)N(C)C)cc1	-3.6	-3.3	.	-3.7	4.9	-5.4
CCN(CC)CCNc1cc(C)nc2c1C(=O)C(=O)C=C2N1CCCCC1	46.5	55.6*	.	17.8	12.6	30.9
COc1ccc(C2C(C(=O)N3CC(C)CC(C)C3)c3ccccc3C(=O)N2C)cc1 (stereo unspecified)	27.9	12.4	-0.2	1.7	1.1	2.1
CCC(CN(C)C)Oc1cc(NCc2ccccc2)c2ncn(C(C)C)c2c1 (stereo unspecified)	58.3*	12.4	.	86.7*	82.9*	-4.9
O=C(COC(=O)c1n[nH]c2ccccc12)NC(=O)NC12CC3CC(CC(C3)C1)C2	57.5*	9.1	13.9	-1.2	-3.4	-6.2
COc1cccc(C(=O)Nc2cc3c(cc2Cl)OCCCO3)c1	39.8	6.2	18.9	40.0	34.3	51.5*
Cc1ccccc1[C@@H](NC(=O)OC(C)(C)C)C(=O)OC(C)(C)C	-12.6	17.4	.	-11.6	-6.8	-1.9
CC(C)c1ccc(NC(=O)CN2C(=O)NC3(CCCCCCC3)C2=O)cc1	0.5	8.6	.	0.1	-19.8	-28.8
Cc1ccc(C(C)C)c(OCC(=O)Nc2ccc3c(c2)nc(CCN2CCCCC2)n3C)c1	55.5*	16.6	.	-6.9	5.5	12.2
O=c1c2ccccc2sc2c(CO)ccc(NCCN3CCCCC3)c12	5.3	41.0*	.	.	.	.
C/C(=N/Nc1ccc(C(=O)O)cc1)c1ccc(O)c(O)c1O	6.6	46.9*	-8.5	-0.7	-16.7	-6.3
NC(CCc1ccccc1)c1csc(NC(=O)NCCc2ccccc2)n1 (stereo unspecified)	27.0	11.0	.	.	.	.
CCNC(=O)C1(C)CCN(C(=O)c2cccc(OC(C)=O)c2C)C1 (stereo unspecified)	-9.0	-3.1	.	.	.	.
CCc1ccccc1C1C(=O)c2ccccc2C1=O	47.9*	16.1	.	5.5	5.9	2.7
CCCn1c(C)cc(C(=O)COC(=O)c2cc(S(=O)(=O)NCC(C)C)c(Cl)cc2Cl)c1C	94.0*	10.8	-10.9	-2.8	3.2	7.4
C[C@H](CO)N1C[C@H](C)[C@@H](CN(C)C(=O)NC2CCCCC2)Oc2c(NS(=O)(=O)c3ccccc3)cccc2C1=O	50.2*	14.4	.	6.5	-3.7	-8.8
Cn1c2ccccc2c(=O)c2ccc(C#CC3(N)CCCCC3)cc21	29.8	-465.4	.	0.2	-18.9	-11.8
CC1=C(C(=O)N(C)C)CC(CC(=O)NCCN2CCOCC2)C(=O)N1Cc1ccc(F)cc1 (stereo unspecified)	7.7	6.6	.	.	.	.
O=S(=O)(Nc1ccc(-c2nc3cccnc3s2)cc1)c1cc(F)ccc1F	21.6	-443.0	9.7	-2.6	24.1	58.8*
COc1ccc2[nH]cc(C(=O)CCl)c2c1	75.2*	-0.4	22.1	-1.4	-7.0	-6.8
O=S(=O)(NC1CC1)c1ccc(Br)cc1N1CCC[C@H]1CO	0.1	2.3	.	.	.	.
COc1ccc(N2CCN(C(=O)CNC(=O)c3ccco3)CC2)cc1	2.0	13.8	.	3.1	-1.7	12.5
Cc1cccc(-n2ncc3c(NC4CCCCC4)ncnc32)c1	73.0*	-9.4	35.9	7.1	-4.4	16.5
COc1ccc(C2C(C(=O)N3CCC(C)CC3)c3ccccc3C(=O)N2C)cc1 (stereo unspecified)	54.0*	8.1	3.3	-1.0	-3.2	5.7
O=[N+]([O-])c1cc(/C=N/N2CCN(C3c4ccccc4-c4ccccc43)CC2)ccc1Cl	-0.2	47.0*	1.1	1.7	1.9	5.9

Screening data: PubChem, Sanford-Burnham Center for Chemical Genomics
